Read-out in assay [1]: X-box binding protein 1 (XBP1), XBP1 (gene 7494)
In words: LTEA_HepaRG_XBP1: Life Technologies and Expression Analysis (LTEA) Assay for X-box binding protein 1 (XBP1) using HepaRG (AID 2283540; active = hit-call score of the fitted dose curve at least 0.9, where 1 is the maximum; inactive = score below 0.9). The settings on record: mRNA level, 48 h; actives raise or lower the signal. Summed up:
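HepaRG, 48 h exposure, 8-pt half-log CRC top 100 uM, 0.5% DMSO vehicle, duplicates. Readout: TaqMan qRT-PCR of XBP1 mRNA, housekeeping-normalised (ACTB/GAPDH/POLR2A); bidirectional fit vs DMSO baseline.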

Assay [2] can be described thus: LTEA_HepaRG_LDH_cytotoxicity: Cytotoxicity Assessment in the Life Technologies and Expression Analysis (LTEA) Assay (AID 2283563).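 For AC50: LDH activity released into spent culture medium as a marker of cell death.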 The method in brief:
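HepaRG (human liver line), 48 h exposure, 8-pt half-log series from 100 uM, 0.5% DMSO vehicle, duplicates. Read-out: LDH in spent medium. Positive-direction fit vs DMSO baseline.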

Assay [3] can be described thus: TOX21_p53_BLA_p2_viability: Viability Assessment in the Tox21 HCT-116 p53 Agonism Beta-lactamase Assay, Phase 2 (AID 2283591).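 Note: actives lower the ATP signal meaning cytotoxicity.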 Summed up:
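HCT116 p53-bla cells, 4000/well, dosed after 5 h plating (217-fold dilution of DMSO stocks) and incubated 16 h at 37C. Viability taken as cellular ATP by CellTiter-Glo luminescence after 30 min RT; signal loss marks cytotoxicity.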

Assay [4] has as its target Cellular tumor antigen p53 (Homo sapiens) (UniProt P04637). The assay can be described thus: TOX21_p53_BLA_p2_ratio: Tox21 HCT-116 p53 Agonism Beta-lactamase Assay, Ratio, Phase 2 (AID 2283592). Summed up: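 Readout: blue/green (460/530 nm) FRET emission ratio after 2 h CCF4-AM loading at room temperature, excitation 405 nm. HCT116 p53 bla cells, 16 h compound exposure at 37C, 5% CO2; agonist direction fitted against DMSO baseline.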

The nature of assay [5]: TOX21_p53_BLA_p3_viability: Viability Assessment in the Tox21 HCT-116 p53 Agonism Beta-lactamase Assay, Phase 3 (AID 2283593).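 Note: cells exposed to compound for 16 h before reading.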 Summed up: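 HCT116 cells, 4000/well, dosed 5 h after plating by pin transfer (217-fold dilution from DMSO stock) and incubated 16 h at 37C, 5% CO2. Viability read as ATP luminescence with CellTiter-Glo after 30 min at room temperature.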
Assay [6] concerns the target Cellular tumor antigen p53 (Homo sapiens) (UniProt P04637). The assay can be described thus: TOX21_p53_BLA_p3_ratio: Tox21 HCT-116 p53 Agonism Beta-lactamase Assay, Ratio, Phase 3 (AID 2283596). Summed up:
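Cells were seeded at 4000/well, rested 5 h at 37C, then dosed with DMSO compound solutions (217-fold dilution) for 16 h. CCF4-AM substrate was loaded for 2 h at room temperature, and the 460/530 nm emission ratio was fitted for gain of signal versus DMSO.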

A short description of assay [7]: TOX21_p53_BLA_p4_viability: Viability Assessment in the Tox21 HCT-116 p53 Agonism Beta-lactamase Assay, Phase 4 (AID 2283597).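 Note: hits lower the luminescence signal meaning cytotoxicity.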 The method in brief:
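ATP content by CellTiter-Glo luminescence, 30 min RT, read after the beta-lactamase ratio step. Cells: HCT116, 4000/well, compound added after 5 h, exposure 16 h at 37C. Signal loss = reduced viability.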

Assay [8] deals with Cellular tumor antigen p53 (Homo sapiens) (UniProt P04637). In words: TOX21_p53_BLA_p5_ratio: Tox21 HCT-116 p53 Agonism Beta-lactamase Assay, Ratio, Phase 5 (AID 2283599). Summed up:
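HCT-116 p53-bla cells (4000/well) plated 5 h, dosed with compound (217-fold DMSO dilution) for 16 h at 37 C; CCF4-AM substrate 2 h at room temperature. Activity is the 460/530 nm emission ratio (405 nm excitation), fitted in gain-of-signal direction versus DMSO.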

Assay [9] shares this target. The assay can be described thus: TOX21_p53_BLA_p4_ratio: Tox21 HCT-116 p53 Agonism Beta-lactamase Assay, Ratio, Phase 4 (AID 2283601). Summed up: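 HCT-116 p53 beta-lactamase reporter cells (4000/well) preincubated 5 h, then compound (217-fold dilution of DMSO stock) for 16 h at 37C. CCF4-AM substrate added 2 h at room temperature; 460/530 nm emission ratio fitted upward versus DMSO.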

Assay [10] in a line: Tanguay_ZF_120hpf_MORT_legacy: (Legacy) Oregon State University Tanguay Lab 120 Hour Post-fertilization zebrafish Assay for Mortality (AID 2283633).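 For AC50: fitted as increase in binary mortality versus DMSO negative control.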 The method in brief: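 Brightfield scoring of embryo death (binary) at 24 and 120 hpf; static exposure 6–120 hpf, 28C, sealed and foil-covered. Pronase-dechorionated 5D wild-type larvae, single embryo per well. DMSO 0.64% v/v; trimethyltin chloride 5uM positive control.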

Assay [11] can be described thus: Tanguay_ZF_120hpf_YSE_legacy: (Legacy) Oregon State University Tanguay Lab 120 Hour Post-fertilization zebrafish Assay for Yolk Sac Edema (AID 2283634).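 For AC50: actives raise the incidence of yolk sac edema above the DMSO baseline.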 The method in brief: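 Binary brightfield scoring of yolk sac edema at 120 hpf; DMSO baseline, gain-of-signal fitting. Dechorionated 5D larvae, one per well, static exposure 6–120 hpf, 28C, 0.64% DMSO. Dead embryos not scored.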

The nature of assay [12]: Tanguay_ZF_120hpf_AXIS_legacy: (Legacy) Oregon State University Tanguay Lab 120 Hour Post-fertilization zebrafish Assay for Body Axis Malformation (AID 2283635). Summed up:
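Embryos: 5D wild-type, pronase-dechorionated 4 hpf; static exposure 6–120 hpf, 28C, sealed, dark, 1 embryo/well, 0.64% DMSO. 120 hpf axis malformation scored present/absent; dead embryos excluded. Analysed as gain of signal vs DMSO.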

The nature of assay [13]: Tanguay_ZF_120hpf_EYE_legacy: (Legacy) Oregon State University Tanguay Lab 120 Hour Post-fertilization zebrafish Assay for Eye Malformation (AID 2283636).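 Note: binary presence or absence of eye malformation scored by brightfield in 120 hpf larvae.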 Summed up:
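5D wild-type embryos, pronase-dechorionated at 4 hpf; static exposure 6–120 hpf, 28C, dark; DMSO 0.64% final; 5uM trimethyltin chloride positive control. Binary eye-defect scoring at 120 hpf; dead embryos not scored.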

Assay [14] is described as follows: Tanguay_ZF_120hpf_SNOU_legacy: (Legacy) Oregon State University Tanguay Lab 120 Hour Post-fertilization zebrafish Assay for Snout Malformation (AID 2283637). Summed up: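 Binary brightfield scoring of snout malformation at 120 hpf. Dechorionated 5D wild-type embryos, one per well, static exposure from 6 hpf at 28C, sealed and dark; final DMSO 0.64% (vol/vol), DMSO as baseline; 5uM trimethyltin chloride positive control.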

Assay [15] in a line: Tanguay_ZF_120hpf_JAW_legacy: (Legacy) Oregon State University Tanguay Lab 120 Hour Post-fertilization zebrafish Assay for Jaw Malformation (AID 2283638).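 For AC50: active means more embryos with jaw malformation than DMSO controls.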 The method in brief:
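Binary jaw-malformation calls at 120 hpf by brightfield imaging; DMSO (0.64% v/v) = baseline. Embryos: 5D wild-type, pronase-dechorionated, one per well from 6 hpf, static exposure, 28C, sealed, dark.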

Assay [16] is described as follows: Tanguay_ZF_120hpf_OTIC_legacy: (Legacy) Oregon State University Tanguay Lab 120 Hour Post-fertilization zebrafish Assay for Otic Vesicle Malformation (AID 2283639). The method in brief:
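Wild-type zebrafish larvae, whole-embryo exposure from early stage to 120 hpf at 28C. Binary brightfield scoring of otic vesicle morphology, fitted in the positive direction against the DMSO baseline.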

The nature of assay [17]: Tanguay_ZF_120hpf_PE_legacy: (Legacy) Oregon State University Tanguay Lab 120 Hour Post-fertilization zebrafish Assay for Pericardial Edema (AID 2283640).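 For AC50: potency for increased incidence of pericardial edema versus DMSO baseline.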 Summed up: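 Static waterborne exposure, 5D wild-type embryos, 28C, to 120 hpf; final DMSO 0.64% (vol/vol). Binary PE call at 120 hpf by brightfield; fitted upward vs DMSO baseline. 5uM trimethyltin chloride as positive control.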

A short description of assay [18]: Tanguay_ZF_120hpf_BRAI_legacy: (Legacy) Oregon State University Tanguay Lab 120 Hour Post-fertilization zebrafish Assay for Brain Malformation (AID 2283641). The method in brief:
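Read-out: binary brain morphology call at 120 hpf (brightfield), fitted in gain-of-signal direction vs DMSO. Wild-type Tropical 5D embryos, static exposure, 28C, 0.64% DMSO final; 5uM trimethyltin chloride as positive control.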

A short description of assay [19]: ATG_XTT_Cytotoxicity: Cytotoxicity Assessment in the Attagene TRANS-FACTORIAL HepG2 Assay (AID 2283584). Summed up: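 XTT readout of cell number in transfected HepG2 cells, 24 h post-dosing; DMSO serves as negative control and baseline, with activity taken as loss of viability signal.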
Assay [20] can be described thus: TOX21_p53_BLA_p5_viability: Viability Assessment in the Tox21 HCT-116 p53 Agonism Beta-lactamase Assay, Phase 5 (AID 2283600). The method in brief: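 ATP luminescence (CellTiter-Glo, 30 min, RT) served as the viability read-out, with loss of signal indicating cytotoxicity. Compounds in DMSO were pinned at a 217-fold dilution onto 4000 cells/well and incubated 16 h, 37C.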

Results filed as inconclusive are left out. Activity calls are given as the source filed them. Rule for the calls, unless noted: active = hit-call score of the fitted dose curve at least 0.9, where 1 is the maximum; inconclusive = response in the unintended direction; inactive = score below 0.9.

Usually AC50 stands for the midpoint of the concentration-response curve, whichever way the signal moves.

Chain of Cellular tumor antigen p53 (Homo sapiens) (P04637 whole entry, looked up): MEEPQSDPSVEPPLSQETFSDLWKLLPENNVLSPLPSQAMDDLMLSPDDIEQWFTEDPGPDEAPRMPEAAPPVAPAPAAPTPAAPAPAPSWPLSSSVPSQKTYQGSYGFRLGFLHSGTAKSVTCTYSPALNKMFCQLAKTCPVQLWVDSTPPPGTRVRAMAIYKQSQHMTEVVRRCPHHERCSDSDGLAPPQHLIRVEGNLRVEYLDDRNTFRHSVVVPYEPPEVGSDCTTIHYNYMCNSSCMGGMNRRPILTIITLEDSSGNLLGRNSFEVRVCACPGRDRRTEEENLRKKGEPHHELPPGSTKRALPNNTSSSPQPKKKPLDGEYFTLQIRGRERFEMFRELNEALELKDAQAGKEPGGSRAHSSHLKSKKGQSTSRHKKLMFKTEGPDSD

In the case of `CCOP(=O)(OCC)Oc1nc(Cl)c(Cl)cc1Cl`, the concentration at half-maximal activity (AC50) in [1] is 83.1 µM (active); in assay [8] it was 38.3 µM (active); in assay [9] it was 61.7 µM (active); in assay [10], 0.887 µM (active). In addition, the call in assay [2], in [3], in assay [4], in [5], in assay [6] and in [7] was inactive. Also, the outcome in assay [11], in assay [12], in assay [13], in assay [14], in assay [15] and in [16] was inactive. The molecule was called inactive in assay [17] and in assay [18].

For the molecule `CC(C)Oc1cccc(NC(=O)c2ccccc2C(F)(F)F)c1`, the molecule was classed as inactive in assay [1], in [2], in [3], in [4], in assay [5] and in assay [6]. The call in assay [7], in [8], in [9], in assay [10], in [12] and in assay [16] was inactive. The AC50 is 48.7 µM (active) in [11]; 15.5 µM (active) in assay [13]; 50.4 µM (active) in assay [14]; 40.4 µM (active) in assay [15]; 48.1 µM (active) in assay [17]; 38.3 µM (active) in assay [18].

For `CSC(=O)c1c(C(F)F)nc(C(F)(F)F)c(C(=O)SC)c1CC(C)C`, the call in assay [1], in assay [19], in assay [3], in [4], in assay [6] and in assay [7] was inactive. The result in [8], in assay [10], in assay [11], in assay [12], in assay [13] and in [14] was inactive. Further, the molecule was called inactive in assay [15], in assay [16], in [17] and in assay [18]. Moreover, the concentration at half-maximal activity (AC50) in assay [2] is 78.7 µM (active).

With `COP(=S)(OC)Oc1ccc([N+](=O)[O-])c(C)c1`, the molecule was classed as inactive in assay [1], in [2], in assay [19], in [3], in assay [4] and in assay [5]. For the same molecule, the result in assay [6], in [7], in assay [8], in assay [9], in [10] and in [11] was inactive. Also, the result in assay [12], in [13], in assay [14], in assay [15], in [16] and in [17] was inactive. The molecule was classed as inactive in assay [18].

With `Cc1cc(C)nc(Nc2ccccc2)n1`, the call in [1], in assay [2], in assay [3], in assay [4], in [6] and in assay [7] was inactive. For the same molecule, the outcome in assay [8], in assay [20], in assay [10], in assay [11], in assay [13] and in assay [14] was inactive. Besides, the call in assay [15], in [16], in [17] and in assay [18] was inactive.

Consider `CS(=O)(=O)c1ccc(C(=O)C2C(=O)CCCC2=O)c([N+](=O)[O-])c1`, for which the outcome in assay [1], in assay [2], in assay [3], in assay [4], in assay [5] and in [6] was inactive. The molecule was classed as inactive in [7], in assay [8], in assay [9], in assay [10], in [11] and in [12]. In addition, the outcome in assay [13], in assay [14], in [15], in assay [16], in assay [17] and in assay [18] was inactive.

Turning to `CCN(CC)C(=O)C(C)Oc1cccc2ccccc12` (centres undefined), the concentration at half-maximal activity (AC50) is 50 µM (active) in assay [1] and 55 µM (active) in assay [11]. In addition, the molecule was classed as inactive in assay [2], in assay [19], in assay [3], in assay [4], in assay [6] and in [7]. Also, the outcome in assay [8], in [9], in [10], in assay [12], in assay [13] and in [14] was inactive. Further, the molecule was classed as inactive in [15], in assay [16], in assay [17] and in [18].

Values taken from PubChem BioAssay (EPA / NIEHS).
